The results in this text go back to the supplement of paper PMC12669797.

Assay [1] concerns ES2. The assay can be described thus: cell viability relative to DMSO control (MTS) (fraction of DMSO control); higher = more viable cells / less growth inhibition. The following applies: 10 µM; 48 h. The method, boiled down: (§1)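 A 367-compound […] library was tested at a final concentration of 10 µM on TOV-21G and ES2 clear cell carcinoma cells (5000 cells per well, 96-well plates, pre-grown 24 h), with control wells receiving vehicle only. Following 48 h of exposure, CellTiter 96 AQueous One Solution was used as the manufacturer directs. This MTS assay gives cell viability as a fraction of the vehicle control.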

In assay [2] the test system is TOV-21G. Described as above. The following applies: 10 µM; 48 h. The method in brief:
as §1

Where a name gives a salt, the structure may show the parent alone. ± gives the standard deviation of the averaged measurements.

`O=C(NCCCCCCNC(=O)ON=C1CCCCC1)ON=C1CCCCC1`: the figures for the cell viability in assay [1] and in assay [2] were 1.3 and 0.996, respectively.

For `Cc1ccc(Nc2nccc(N(C)c3ccc4c(C)n(C)nc4c3)n2)cc1S(N)(=O)=O` [pazopanib], the results for the cell viability in assay [1] and in assay [2] were 0.96 and 0.864, respectively.

Turning to `O=CN1CCN(c2ccc(/C=C3\C(=O)Nc4ccccc43)cc2)CC1`, the cell viability stood at 1.13 in assay [1] and 1.2 in assay [2].

Regarding `Cc1cccc(-c2nn3c(c2-c2ccnc4ccc(C(N)=O)cc24)CCC3)n1`, the cell viability in assay [1] amounted to 0.988; in assay [2], 1.02.

Regarding `Cc1cc(C=C2C(=O)C=CC2=O)cc(C)c1O`, the cell viability amounted to 0.801 in assay [1] and 1.21 in assay [2].

In the case of `COc1ccc(COc2ccc(Cc3cnc(N)nc3N)cc2OC)cc1` [cFMS Receptor Tyrosine Kinase Inhibitor], the cell viability turned out to be 0.942 in assay [1] and 1.01 in assay [2].

With `COCC[n+]1c2c(n(Cc3cnccn3)c1C)C(=O)c1ccccc1C2=O`, the cell viability in assay [1] came to 0.242; in assay [2], 0.291.

Consider `COC(=O)[C@H](CC(C)C)NC(=O)c1ccc(NC[C@@H](N)CS)cc1-c1ccccc1`, for which the cell viability in assay [1] was determined as 1.09; in assay [2] it was 0.633.

For the compound `CCOC(=O)C(C)(C)Oc1ccc(Cl)cc1` [Clofibrate], the cell viability in assay [1] came out at 1.35; in assay [2], 1.03.

Regarding `CCOC(=O)C1=C(N)Oc2ccc(Br)cc2C1C(C#N)C(=O)OCC` (stereo unspecified), the figures for the cell viability in assay [1] and in assay [2] were 1.04 and 0.998, respectively.

With `COc1cc2ncnc(Nc3cccc(Cl)c3)c2cc1OC`, the cell viability was 1.04 ± 0.12 in assay [1] and 0.839 ± 0.24 in assay [2].

As for `CCCS(=O)(=O)Nc1ccc(F)c(C(=O)c2c[nH]c3ncc(-c4ccc(Cl)cc4)cc23)c1F` [Vemurafenib], the cell viability in assay [1] is 0.651; in assay [2], 0.881.

For the compound `O=C(CCCCCCC(=O)Nc1ccccc1)NO` [vorinostat], the results for the cell viability in assay [1] and in assay [2] were 0.38 and 0.388, respectively.

With `C1=Cc2nc1cc1nc(c(-c3ccccc3)c3ccc(cc4ccc([nH]4)c2-c2ccccc2)[nH]3)C=C1`, the cell viability in assay [1] was found to be 0.908; in assay [2], 1.19.

As to `COc1cc2c(cc1OC)-c1[nH]nc(Nc3cccc(F)c3)c1C2` [PDGF receptor tyrosine kinase inhibitor IV], the cell viability in assay [1] is 0.288; in assay [2], 0.297.

`CC(C)(C)c1nc2c3cc[nH]c(=O)c3c3cc(F)ccc3c2[nH]1` [JAK Inhibitor I]: the cell viability in assay [1] was determined as 0.561; in assay [2] it was 0.662.

In the case of `CN(C)CCCCC(=O)Nc1ccc(NC(=S)NC(=O)c2ccc(C(C)(C)C)cc2)cc1` [Tenovin-6], the cell viability in assay [1] was found to be 0.406; in assay [2] it was 0.274.

With `C=CC[C@@H]1/C=C(\C)C[C@H](C)C[C@H](OC)[C@H]2O[C@@](O)(C(=O)C(=O)N3CCCC[C@H]3C(=O)O[C@H](/C(C)=C/[C@@H]3CC[C@@H](O)[C@H](OC)C3)[C@H](C)[C@@H](O)CC1=O)[C@H](C)C[C@@H]2OC`, the figures for the cell viability in assay [1] and in assay [2] were 0.941 and 0.964, respectively.

As for `CN(Cc1cnc2nc(N)nc(N)c2n1)c1ccc(C(=O)N[C@@H](CCC(=O)O)C(=O)O)cc1` [Methotrexate], the cell viability in assay [1] was 1.16; in assay [2], 0.872.

As to `C[C@]1(O)C[C@@H](c2nc(-c3ccc4ccc(-c5ccccc5)nc4c3)c3c(N)nccn32)C1`, the results for the cell viability in assay [1] and in assay [2] were 0.62 and 0.875, respectively.

Take `Cc1cn(-c2cc(NC(=O)c3ccc(C)c(Nc4nccc(-c5cccnc5)n4)c3)cc(C(F)(F)F)c2)cn1` [nilotinib]: the cell viability in assay [1] was determined as 0.751; in assay [2], 0.709.

Regarding `Nc1ncnc2nc(-c3ccc(N4CCOCC4)nc3)cc(-c3cccc(Br)c3)c12`, the values for the cell viability in assay [1] and in assay [2] were 0.795 and 0.484, respectively.

As for `CC(C)c1ccc2c(c1)c(SC(C)(C)C)c(CC(C)(C)C(=O)O)n2Cc1ccc(Cl)cc1`, the cell viability in assay [1] amounted to 1.06; in assay [2], 0.959.

In the case of `COc1ccc(CCN(C)CCCC(C#N)(c2ccc(OC)c(OC)c2)C(C)C)cc1OC` (stereo unspecified) [Verapamil], the cell viability in assay [1] was found to be 0.953; in assay [2], 1.12.

As to `O=C(NCc1ccccc1)c1csc(Nc2ccncn2)n1` [Thiazovivin], the cell viability amounted to 0.941 in assay [1] and 1.04 in assay [2].

For `CNC(=O)c1ccc(N2C(=S)N(c3ccc(C#N)c(C(F)(F)F)c3)C(=O)C2(C)C)cc1F`, the cell viability came out at 1.14 in assay [1] and 1.18 in assay [2].

With `CC(=O)N[C@@H](CS)C(=O)O` [N-Acetyl-L-cysteine], the figures for the cell viability in assay [1] and in assay [2] were 1.04 and 0.965, respectively.

As for `Cc1ccc(NC(=O)c2ccc(CN3CCN(C)CC3)cc2)cc1Nc1nccc(-c2cccnc2)n1` [imatinib mesylate], the cell viability amounted to 0.956 in assay [1] and 1.09 in assay [2].

As to `CN(C)c1ccccc1CN1CCCN(Cc2ccccc2N(C)C)C1c1ccncc1`, the cell viability in assay [1] was 0.853; in assay [2], 0.229.

Regarding `O=C([O-])c1ccccc1O.[Na+]` [Sodium salicylate], the cell viability in assay [1] turned out to be 0.785; in assay [2], 1.27.

On to `CC(C)C[C@H](NC(=O)[C@@H](O)[C@H](N)Cc1ccccc1)C(=O)O` [Bestatin], for which the cell viability in assay [1] amounted to 0.885; in assay [2], 1.13.

As to `C[n+]1ccc(-c2c3nc(c(-c4cc[n+](C)cc4)c4ccc([nH]4)c(-c4cc[n+](C)cc4)c4ccc([nH]4)c(-c4cc[n+](C)cc4)c4nc2C=C4)C=C3)cc1`, the values for the cell viability in assay [1] and in assay [2] were 0.933 and 0.79, respectively.

Take `CN(C)CC(=O)Nc1ccc2[nH]c(=O)c3ccccc3c2c1`: the figures for the cell viability in assay [1] and in assay [2] were 0.788 and 0.882, respectively.
